Test results published in the supplement of paper PMC3484114.
± gives the standard deviation.

Test system: OVCAR-3-derived ovarian cancer stem-like cells (spheroids)
Assay: cell growth relative to untreated control; higher = more growth (less inhibition)
Conditions: 2.29 µM; 96 h
Outline: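 Percent growth was calculated against untreated wells once blanks were subtracted and Grubbs outliers removed. The cells were OVCAR-3 spheroid-derived stem-like cells, trypsinized and plated at 50,000 cells/mL in stem cell medium on ultra-low attachment 96-well plates for a 24 h preincubation. They were then exposed to compounds at 2.29 uM for 96 h at 37°C, 5% CO2, in 4 replicate wells, and viability was measured by TOX8 resazurin fluorescence (ex 560/em 590 nm) after 4 h.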

| Structure (SMILES) | cell growth [%] |
| --- | --- |
| CC(C)C[C@H]1C(=O)N2CCC[C@H]2[C@]2(O)O[C@](NC(=O)[C@@H]3C=C4c5cccc6[nH]c(Br)c(c56)C[C@H]4N(C)C3)(C(C)C)C(=O)N12 | 90.6 ± 6.8 |
| CC[C@@]1(O)C[C@H](O)c2c(O)c3c(c(O)c2[C@H]1C(=O)OC)C(=O)c1cccc(O)c1C3=O | 49.5 ± 20 |
| COc1cccc2c1cc([N+](=O)[O-])c1c(C(=O)O)cc3c(c12)OCO3 | 95.5 ± 14 |
| COC1C(C)OC(OC2CC(C)(O)Cc3cc4c(c(O)c32)C(=O)c2c(O)cc3c(c2C4=O)OC2OC3(C)C(O)C(N(C)C)C2O)C(OC)C1(C)OC (stereo not given) | 8.5 ± 3.2 |
| Cc1ccc(N=Nc2c(O)ccc3ccccc23)cc1 | 74.1 ± 8.8 |
| O=[N+]([O-])[O-].O=[N+]([O-])[O-].O=[N+]([O-])[O-].[Ga+3] | 120 ± 11 |
| CC(=O)[O][Pb]([O]C(C)=O)([c]1ccccc1)[c]1ccccc1 | 80.2 ± 14 |
| N[C@@H](CN(O)N=O)C(=O)O | 105 ± 19 |
| Cn1c(=O)[nH]c2nncnc2c1=O | 92.3 ± 13 |
| O=C1C=C2C=CC3CC2(O1)C1CCCCN31 (stereo not given) | 49.8 ± 9.5 |
| CCC[CH2][Sn]1([CH2]CCC)[S]CC[N]1S(=O)(=O)c1ccc(C)cc1 | 36.9 ± 13 |
| CC1=C[C@H]2O[C@@H]3[C@H](O)[C@@H](O)[C@@](C)([C@@]2(CO)CC1)[C@]31CO1 | 36 ± 10 |
| CC(/C=N/N=C(N)N)=N\N=C(N)N | 70.6 ± 16 |
| CCC[CH2][Sn]([CH2]CCC)([CH2]CCC)[O]c1cc(Cl)c(Cl)cc1Cl | 8.8 ± 3.7 |
| C[C@H]1CCC/C=C/[C@@H]2C[C@H](O)C[C@H]2[C@H](O)/C=C/C(=O)O1 | 15 ± 2.5 |
| CC(=O)O[C@@H]1C[C@H]2O[C@@H]3C=C(C)CC[C@]3(C)[C@]1(C)[C@]21CO1 | 48.5 ± 11 |
| C1CN1c1nc(N2CC2)nc(N2CC2)n1 | 129 ± 82 |
| CC[C@](C)(O)C(=O)O[C@H]1C(=O)O[C@@H]2C[C@H]3C(C)=CC(=O)[C@@H](O)[C@]3(C)[C@H]3C4(O)OC[C@]32[C@@H]1[C@@H](C)[C@H]4O | 35.2 ± 15 |
| CC12C(=O)OC(=O)C1(C)C1CCC2O1 (stereo not given) | 91 ± 14 |
| COC1=C(C)C(=O)C2=C(C1=O)C(CO)N1C(C#N)C3CC4C(C1C2N1CCOC41)N3C (stereo not given) | 14.9 ± 4.6 |
